Molecules are shown by their SMILES. Active and inactive are the calls of the source.

Our source for the composite z-score and z-score values is PubChem BioAssay.

Assay [1] deals with PRMT1 (protein arginine N-methyltransferase 1). In words: small molecules binding arginine methyltransferase PRMT1 – biochemical, small-molecule microarray, 635 nm fluorescence, primary screen (AID 1088).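 Further: binding of Prmt1 protein to compounds spotted on small-molecule microarray slides.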 The conditions noted are these: higher = more signal.
A short description of assay [2]: growth effects on S. cerevisiae YJM789 – YJM789 clinical isolate, OD600, 24 h, basal, primary screen (AID 1089).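 Further: growth of clinical yeast isolate S. cerevisiae YJM 789 seeded 1000 cells per well; test concentration not given here.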 As to conditions: higher = more signal, called active from +8 up or from −8 down.
Assay [3] is described as follows: S. pombe growth modifiers, basal conditions – strain 972, OD600, 24 h, no modulator, primary screen (AID 1090).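 Further: basal condition with compound alone and no growth modifier present; test concentration not given here.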 As to conditions: S. pombe 972 growth, higher = more signal, called active from +8 up or from −8 down.
A short description of assay [4]: budding yeast growth modifiers under rapamycin – strain BY4716, OD600, 96 h, primary screen (AID 1091). Further: test concentration not given here. The conditions noted are these: S. cerevisiae BY4716 + rapamycin, higher = more signal, called active from +8 up or from −8 down.
In assay [5] the target is Torsin-1A-interacting protein 2 (Homo sapiens) (UniProt Q8NFQ8). Put plainly: small molecules binding lysate-expressed LULL1 – cell lysate, human LULL1 lysate, 635/667 nm fluorescence, primary screen (AID 1092).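 Further: probe is lysate of COS7 cells overexpressing human LULL1; score merges per-feature 667 nm fluorescence with signal-to-noise.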 The conditions noted are these: small-molecule microarray, hLULL1 lysate binding, 635 nm fluorescence; higher = more signal.
Sequence of Torsin-1A-interacting protein 2 (Homo sapiens) (Q8NFQ8 whole entry, looked up): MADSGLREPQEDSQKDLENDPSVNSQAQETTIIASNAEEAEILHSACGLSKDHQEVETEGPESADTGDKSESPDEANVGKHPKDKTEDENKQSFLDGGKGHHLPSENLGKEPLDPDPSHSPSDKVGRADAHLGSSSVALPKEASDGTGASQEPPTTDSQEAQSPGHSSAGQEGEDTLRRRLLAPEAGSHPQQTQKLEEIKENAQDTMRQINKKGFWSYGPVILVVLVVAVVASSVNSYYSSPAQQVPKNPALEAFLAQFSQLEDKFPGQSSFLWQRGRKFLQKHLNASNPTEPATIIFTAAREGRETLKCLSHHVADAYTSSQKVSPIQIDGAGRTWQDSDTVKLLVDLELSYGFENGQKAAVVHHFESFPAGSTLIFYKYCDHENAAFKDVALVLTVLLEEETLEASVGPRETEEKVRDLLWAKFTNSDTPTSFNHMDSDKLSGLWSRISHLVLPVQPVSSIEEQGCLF
Assay [6] can be described thus: optical density change of DRC41 E. coli – strain DRC41, OD650, 24 h, E. coli filamentation project, primary screen (AID 1093).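 Further: MC1000 strain lacking acrAB efflux and sulA so SOS filamentation is blocked; test concentration not given here.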 As to conditions: E. coli DRC41 growth, higher = more signal, called active from +8 up or from −8 down.
The nature of assay [7]: probe aLefty2 binding to arrayed compounds – biochemical, biotinylated probe, 635/667 nm fluorescence, primary screen (AID 1094).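 Further: score merges spot fluorescence near 667 nm with spot signal-to-noise ratio.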 As to conditions: small-molecule microarray, higher = more signal.
Assay [8] relates to Noggin (protein binding on small-molecule microarray). Put plainly: small molecules binding Noggin protein – biochemical, 635/667 nm fluorescence, primary screen (AID 1095).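 Further: score merges 667 nm feature fluorescence with signal to noise over triplicate slides.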 The conditions noted are these: 635 nm fluorescence, higher = more signal.
In assay [9] the target is Neurogenic locus notch homolog protein 3 (Homo sapiens) (UniProt Q9UM47). In words: small molecules binding NOTCH3 protein – biochemical, 635/667 nm fluorescence, primary screen (AID 1096). The conditions noted are these: small-molecule microarray, 635 nm fluorescence, higher = more signal.
Sequence of Neurogenic locus notch homolog protein 3 (Homo sapiens) (Q9UM47 whole entry, looked up): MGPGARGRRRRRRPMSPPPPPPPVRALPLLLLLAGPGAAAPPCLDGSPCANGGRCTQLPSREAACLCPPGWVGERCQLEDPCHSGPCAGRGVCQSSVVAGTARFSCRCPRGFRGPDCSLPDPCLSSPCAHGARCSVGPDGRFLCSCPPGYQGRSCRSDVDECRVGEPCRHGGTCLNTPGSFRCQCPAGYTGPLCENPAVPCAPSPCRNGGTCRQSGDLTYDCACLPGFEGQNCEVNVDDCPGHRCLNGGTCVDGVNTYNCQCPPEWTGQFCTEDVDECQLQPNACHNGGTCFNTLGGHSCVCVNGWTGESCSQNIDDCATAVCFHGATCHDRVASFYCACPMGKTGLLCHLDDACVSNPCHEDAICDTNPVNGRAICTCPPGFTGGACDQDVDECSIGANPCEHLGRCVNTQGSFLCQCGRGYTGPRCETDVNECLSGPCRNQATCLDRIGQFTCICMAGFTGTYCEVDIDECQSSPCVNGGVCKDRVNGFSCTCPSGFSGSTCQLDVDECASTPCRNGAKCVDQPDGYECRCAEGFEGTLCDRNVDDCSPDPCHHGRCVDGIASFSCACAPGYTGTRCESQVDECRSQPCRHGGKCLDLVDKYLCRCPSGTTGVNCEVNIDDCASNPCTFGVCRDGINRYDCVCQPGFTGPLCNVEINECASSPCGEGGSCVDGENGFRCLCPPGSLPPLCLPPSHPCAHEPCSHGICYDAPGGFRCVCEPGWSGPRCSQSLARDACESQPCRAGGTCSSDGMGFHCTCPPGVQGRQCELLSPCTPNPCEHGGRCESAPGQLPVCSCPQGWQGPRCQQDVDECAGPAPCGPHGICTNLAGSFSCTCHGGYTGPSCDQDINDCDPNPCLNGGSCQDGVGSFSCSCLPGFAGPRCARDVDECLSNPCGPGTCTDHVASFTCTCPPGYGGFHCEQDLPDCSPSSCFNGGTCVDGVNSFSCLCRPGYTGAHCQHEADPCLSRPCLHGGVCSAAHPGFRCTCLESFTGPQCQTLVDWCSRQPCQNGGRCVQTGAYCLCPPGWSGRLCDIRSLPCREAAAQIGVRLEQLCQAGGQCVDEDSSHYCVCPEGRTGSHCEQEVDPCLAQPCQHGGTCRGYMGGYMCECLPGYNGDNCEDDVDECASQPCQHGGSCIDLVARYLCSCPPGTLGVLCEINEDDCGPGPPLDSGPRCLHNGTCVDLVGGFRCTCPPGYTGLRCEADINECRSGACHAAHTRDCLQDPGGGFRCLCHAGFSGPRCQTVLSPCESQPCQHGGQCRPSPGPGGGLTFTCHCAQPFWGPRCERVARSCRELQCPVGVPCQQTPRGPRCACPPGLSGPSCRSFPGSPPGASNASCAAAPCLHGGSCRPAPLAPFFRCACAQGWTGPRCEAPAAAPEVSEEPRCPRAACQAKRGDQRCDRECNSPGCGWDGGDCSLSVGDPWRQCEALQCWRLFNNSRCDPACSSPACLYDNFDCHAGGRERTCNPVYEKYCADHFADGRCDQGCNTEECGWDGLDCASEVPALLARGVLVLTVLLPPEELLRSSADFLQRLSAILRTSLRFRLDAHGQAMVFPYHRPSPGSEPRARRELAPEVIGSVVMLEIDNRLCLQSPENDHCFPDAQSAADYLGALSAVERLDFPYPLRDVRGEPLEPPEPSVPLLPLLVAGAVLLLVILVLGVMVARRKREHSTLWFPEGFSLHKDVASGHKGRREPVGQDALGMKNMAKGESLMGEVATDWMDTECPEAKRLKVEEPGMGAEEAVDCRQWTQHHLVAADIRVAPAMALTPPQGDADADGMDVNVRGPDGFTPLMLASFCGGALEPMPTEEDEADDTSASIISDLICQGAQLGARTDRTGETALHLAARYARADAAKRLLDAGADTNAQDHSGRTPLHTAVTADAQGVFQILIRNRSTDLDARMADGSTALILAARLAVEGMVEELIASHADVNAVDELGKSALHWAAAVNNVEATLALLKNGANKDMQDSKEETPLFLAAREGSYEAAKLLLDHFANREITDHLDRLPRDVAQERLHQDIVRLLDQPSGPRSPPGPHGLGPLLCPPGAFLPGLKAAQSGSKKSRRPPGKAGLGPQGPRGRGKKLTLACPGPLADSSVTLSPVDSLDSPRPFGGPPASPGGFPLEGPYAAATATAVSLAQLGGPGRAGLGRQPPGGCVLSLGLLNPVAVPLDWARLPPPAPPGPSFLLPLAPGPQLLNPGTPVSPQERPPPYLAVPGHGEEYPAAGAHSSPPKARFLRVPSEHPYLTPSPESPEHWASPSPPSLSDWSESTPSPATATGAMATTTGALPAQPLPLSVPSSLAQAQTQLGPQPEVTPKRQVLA
The nature of assay [10]: probe aEGFR binding to arrayed compounds – biochemical, biotinylated probe, 635/667 nm fluorescence, primary screen (AID 1097).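 Further: probe is a biotinylated anti-EGFR antibody binding compounds printed on slides; score combines fluorescence near 667 nm and signal to noise of each spot.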 As to conditions: small-molecule microarray, higher = more signal.

On to `O=C1C[C@@](C(=O)NCc2ccccc2)(c2ccc([N+](=O)[O-])cc2)[C@@H](c2ccc(CO)cc2I)N1C1CCCCC1`, for which the composite z-score was found to be 1.55 in [1]; 2.38 in assay [5]; 0.569 in assay [7]; 0.924 in assay [8]; 1.12 in [9]; 0.695 in assay [10]. Further, the z-score is 1.2 (inactive) in [2], 0.856 (inactive) in assay [3], 3.33 (inactive) in assay [4] and 1.04 (inactive) in assay [6].
For the molecule `C=C(COC)/C(=C/C[C@@H](OC(=O)c1ccncc1)c1cccc(OCCO)c1)c1cc(C(=O)OC)ccc1OC`, the composite z-score was 1.56 in assay [1]; 0.512 in [5]; -0.205 in [7]; 1.32 in assay [8]; 0.841 in [9]; -0.0022 in assay [10]. For the same molecule, the z-score in [2] is -25.3 (active); in [3], -20.2 (active); in [4] it was -4.36 (inactive); in assay [6], 0.625 (inactive).
Take `COCCOC(=O)N1C(=O)[C@@]2(c3cc(C#Cc4ccc(OC)cc4)ccc31)[C@H](C(N)=O)[C@H]1C(=O)O[C@H](c3ccccc3)[C@H](c3ccccc3)N1[C@@H]2c1ccc(OCCO)cc1`: the composite z-score in [1] was 1.53; in assay [5], 2.75; in [7], -0.0757; in assay [8], 1.43; in [9], 1.07; in [10], 0.0251. The z-score was 2.17 (inactive) in assay [2], 0.719 (inactive) in assay [3], 4.88 (inactive) in [4] and 1.31 (inactive) in assay [6].
As for `COCCOC(=O)N1C(=O)[C@@]2(c3cc(C#CCNC(N)=O)ccc31)[C@H](C(=O)N1CCCCCCC1)[C@H]1C(=O)O[C@H](c3ccccc3)[C@H](c3ccccc3)N1[C@@H]2c1ccc(OCCO)cc1`, the composite z-score in assay [1] stood at 0.543; in [5], 0.808; in assay [7], 0.239; in assay [8] it was 0.616; in assay [9] it was 1.07; in [10], 0.0126. Besides, the z-score in [2] was 0.872 (inactive); in assay [3], 0.642 (inactive); in assay [4], 3.24 (inactive); in assay [6], -0.299 (inactive).
On to `COC(=O)[C@]1(Cc2ccccc2CN=[N+]=[N-])N=C(c2ccc(OCCCO)cc2)O[C@@H]1c1ccccc1`, for which the composite z-score in [1] was -0.985; in [5], 0.475; in [7], 0.17; in [8], -0.586; in assay [9] it was -0.601; in [10] it was -0.257. Besides, the z-score in assay [2] is 0.697 (inactive); in [3], -1.55 (inactive); in assay [4] it was 35.3 (active); in assay [6], 0.437 (inactive).
For the molecule `COC(=O)[C@@]1(Cc2ccc(OC)cc2)[C@H]2c3cc(C(=O)N(C)C)n(Cc4cc(C)n(C)n4)c3C[C@H]2CN1C(=O)c1ccccc1`, the composite z-score turned out to be 0.847 in [1]; 3.99 in assay [5]; 0.14 in assay [7]; 0.119 in assay [8]; 0.598 in [9]; 0.0423 in [10]. Also, the z-score is 0.296 (inactive) in assay [2], 0.134 (inactive) in assay [3], 0.562 (inactive) in [4] and -1.13 (inactive) in [6].
`CC(C)(C)N1CC=CC23O[C@@H]4C=CCCOC(=O)C4[C@H]2C(=O)N(CCCO)[C@@H]3C1=O` (stereo not given in full): the composite z-score in assay [1] was -1.49; in [5], -1.09; in [7], -0.195; in assay [8] it was -0.399; in [9], -1.7; in [10], -0.268. Also, the z-score in [2] was 0.0588 (inactive); in assay [3], -0.37 (inactive); in assay [4], -0.199 (inactive); in [6], 1.04 (inactive).
Take `O=C1c2ccccc2C(=O)C2CC([C@H]3Oc4ccccc4S(=O)(=O)N4CCC[C@@H]34)=CCC12` (stereo not given in full): the composite z-score is -0.739 in assay [1]; -0.312 in assay [5]; -0.116 in assay [7]; 0.162 in assay [8]; -0.42 in assay [9]; -0.124 in assay [10]. For the same molecule, the z-score is 0.151 (inactive) in [2], -0.717 (inactive) in assay [3], 0.388 (inactive) in [4] and 1.47 (inactive) in [6].
For `CN1C(=O)C2C=CC(C(O)COCc3ccccc3)N(Nc3ccccc3)C2C1=O` (stereo not given), the composite z-score in assay [1] is 0.691; in assay [5] it was 3.54; in [7], 0.147; in [8] it was 0.28; in assay [9] it was 0.896; in assay [10] it was -0.0232. The z-score in [2] is 0.12 (inactive); in assay [3] it was 1.15 (inactive); in assay [4], -0.116 (inactive); in assay [6] it was -0.309 (inactive).
Take `CCOC(=O)C[C@H]1[C@H](OC(=O)c2ccc(C(=O)c3ccccc3)cc2)[C@@H](NC(=O)C2CCCCC2)c2cc(OCCCO)ccc2N1C(=O)Cc1ccc(OC)cc1`: the composite z-score in assay [1] was 0.623; in [5], 0.603; in [7], 0.0044; in assay [8], 0.544; in assay [9] it was 0.88; in assay [10], 0.0408. Further, the z-score in [2] is -0.989 (inactive); in [3] it was 0.0425 (inactive); in assay [4], -0.0492 (inactive); in assay [6], 0.332 (inactive).
As for `CCCCCCC#C[Si](O[C@H](c1ccccc1)c1cn(Cc2cccc(Cl)c2)nn1)(C(C)C)C(C)C`, the composite z-score in assay [1] is 1; in assay [5] it was 0.416; in [7], -0.0719; in assay [8], 0.255; in [9] it was 0.487; in [10], -0.0828. For the same molecule, the z-score in assay [2] was -0.381 (inactive); in assay [3] it was 0.403 (inactive); in [4], -0.162 (inactive); in assay [6] it was 1.12 (inactive).
`C=C(CCCC)/C(=C/C[C@@H](OC(=O)c1ccncc1)c1ccccc1OCCO)c1cc(C(=O)OC)ccc1OC`: the composite z-score was 1.49 in assay [1]; 2.75 in [5]; -0.0154 in [7]; 0.987 in assay [8]; 0.754 in assay [9]; 0.0895 in [10]. Also, the z-score in [2] was 0.176 (inactive); in assay [3], -0.587 (inactive); in [4] it was 0.259 (inactive); in assay [6], 0.478 (inactive).
As for `C/C=C/[C@@H](CCn1cc([C@H](O)c2ccccc2)nn1)[Si](C)(C)c1ccc(OC)cc1`, the composite z-score in [1] is 1.03; in assay [5], 1.33; in assay [7], -0.171; in assay [8] it was -0.385; in assay [9] it was -0.498; in [10] it was -0.298. The z-score is -2.41 (inactive) in assay [2], -0.143 (inactive) in [3], -0.0906 (inactive) in assay [4] and 1.43 (inactive) in assay [6].
`COc1ccc(C(=O)Nc2ccc3c(c2)[C@]2(O[C@@H](CCO)[C@H]([Si](C)(C)c4ccc(OC)cc4)[C@H]2C)C(=O)N3Cc2ccccc2)cc1`: the composite z-score in assay [1] is 1.3; in assay [5], 0.468; in [7], -0.175; in [8], 0.78; in assay [9], 0.163; in [10], -0.107. In addition, the z-score was 0.122 (inactive) in assay [2], -3.28 (inactive) in [3], 3.8 (inactive) in assay [4] and 1.11 (inactive) in assay [6].
